Several values for one entry are separate records, joined by “and”; a condition that tells them apart may be missing. Identical values can stand only once. Activity calls are given as the source filed them.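 Rule for the calls, unless noted: active = compounds whose cell count with miR-34 switched on is under 0.7 times the count with it off; inactive = the rest.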
What was measured:
[1] = compounds altering viability of human ES cells (AID 493140; call rule not given here;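 note: cells exposed to compounds for four days before counting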); conditions: human embryonic stem cell survival screen; stronger effect = higher value
[2] = P. berghei load reduction in hepatocytes – cell-based, HepG2, luciferase luminescence, HepG2 viability, primary screen (AID 624349; in the data active = parasite load remaining mostly below about 12%, no sharp cut-off; inactive = mostly above about 10%;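 note: 100% = mean of DMSO negative control wells on the same plate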); conditions: P. berghei liver stage in HepG2, luciferase luminescence, concentration not given here; parasite load remaining: stronger effect = lower value; viability: measured here: HepG2 viability without parasites
[3] = Wnt pathway potentiators raising nuclear beta-catenin – imaging, WNT3A-conditioned medium, mouse C2C12, NPC library, primary screen (AID 1117326; in the data active = nuclear beta-catenin stimulation mostly above about 4.2%, no sharp cut-off; inactive = mostly below about 10%); conditions: stronger effect = higher value
[4] = stimulators of insulin release from INS-1E, primary screen, cell-based, 5 mM glucose, NPC library (AID 1117329;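 active = compound raises insulin release from rat beta cells at 5 mM glucose, no numeric limit stated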); conditions: rat INS-1E insulin secretion, at 10 µM, stronger effect = higher value
[5] = growth inhibition of GSK3B-pretreated HCT116 cells – cell-based, CellTiter-Glo, 0.2 to 20 µM (AID 1117336;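 active = compounds lowering colon cancer cell viability after pretreatment blocking the GSK3B kinase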); conditions: HCT116 viability after GSK3B inhibitor, at 20 µM, stronger effect = higher value
[6] = inhibition of endothelial tube formation, primary screen, imaging, VEGF stimulated, CD31 staining, tube area, NPC library (AID 1117340;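 active = compound that reduces growth-factor-driven endothelial tube area in a mixed cell culture, no cutoff stated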); conditions: VEGF-stimulated ADSC/ECFC co-culture, at 10 µM, stronger effect = higher value
[7] = GLP1 release stimulators, primary, NCI-H716, NPC library (AID 1117341;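 active = compound raises GLP1 secretion from the human gut endocrine cells, with no numeric limit stated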); conditions: NCI-H716 cells, at 10 µM, stronger effect = higher value
[8] = HCT116 colon cancer cell growth inhibition, primary screen, CellTiter-Glo luminescence, NPC library (AID 1117342;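 active = compounds that lower survival of HCT116 colon cancer cells in the luminescence readout, no numeric limit stated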); conditions: at 20 µM (top of the series)
[9] = reduced SW480 viability measured with CellTiter-Glo, NPC library, primary (AID 1117343;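 active = compounds that lower viability of the colon cancer cells in the luminescence readout, with no numeric limit stated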); conditions: CellTiter-Glo luminescence; at 20 µM (top of the series) unless noted
[10] = NPC library primary testing for decreased DLD-1 cell viability via CellTiter-Glo (AID 1117346;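 active = compounds that lower survival of DLD-1 colon cancer cells in the luminescence readout, no cutoff given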); conditions: DLD-1 viability, CellTiter-Glo luminescence; at 20 µM (top of the series)
[11] = EMT-state selective cytotoxicity in co-culture – imaging, PC-3E GFP, TEM4-18 mCherry, primary screen (AID 1345086;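 active = compounds killing one labelled cell type while sparing the other, by normalised counts and ratio limits, not self-fluorescent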;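 for all read-outs here: cells exposed to compound for 72 h before imaging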;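 for red/green cell ratio (normalised): normalised mesenchymal count divided by normalised epithelial count so high means epithelial killing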); conditions: PC-3E GFP / TEM4-18 mCherry co-culture, imaging cell counts, at 1 µM; for red/green cell ratio (normalised): actives lie on both sides, counts scaled to control wells, 1 = unselective
[12] = viability loss with induced miR-34 in A549 – imaging, A549 dox-inducible miR-34, nuclei and caspase counts, primary screen (AID 1347080); conditions: A549 miR-34 inducible, Hoechst nuclei count, 48 h
[13] = MELAS cybrid and Rieske KO viability enhancers – cell-based, MELAS cybrids, Rieske KO mouse fibroblasts, CellTiter-Glo, primary screen (AID 1508586;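 active = mean z-score across replicates of 1.96 or higher in either the MELAS or the Rieske mutant cell line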;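 note: z relative to plate mean and SD of compound and empty wells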); conditions: low glucose
[14] = molecular target: NAD(+) hydrolase SARM1 (Homo sapiens) (UniProt Q6SZW1); experiment: blocking NAD cleavage by SARM1 SAM-TIR – cell lysate, NAD-Glo luminescence (AID 1508614;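 active = compound whose remaining NAD level is above about 45 nM, limit read from the data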;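 note: higher remaining NAD means stronger inhibition of SARM1 NADase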); conditions: SAM-TIR HEK293T lysate NADase, at 1 µM, stronger effect = higher value
Chain of NAD(+) hydrolase SARM1 (Homo sapiens) (Q6SZW1 whole entry, looked up): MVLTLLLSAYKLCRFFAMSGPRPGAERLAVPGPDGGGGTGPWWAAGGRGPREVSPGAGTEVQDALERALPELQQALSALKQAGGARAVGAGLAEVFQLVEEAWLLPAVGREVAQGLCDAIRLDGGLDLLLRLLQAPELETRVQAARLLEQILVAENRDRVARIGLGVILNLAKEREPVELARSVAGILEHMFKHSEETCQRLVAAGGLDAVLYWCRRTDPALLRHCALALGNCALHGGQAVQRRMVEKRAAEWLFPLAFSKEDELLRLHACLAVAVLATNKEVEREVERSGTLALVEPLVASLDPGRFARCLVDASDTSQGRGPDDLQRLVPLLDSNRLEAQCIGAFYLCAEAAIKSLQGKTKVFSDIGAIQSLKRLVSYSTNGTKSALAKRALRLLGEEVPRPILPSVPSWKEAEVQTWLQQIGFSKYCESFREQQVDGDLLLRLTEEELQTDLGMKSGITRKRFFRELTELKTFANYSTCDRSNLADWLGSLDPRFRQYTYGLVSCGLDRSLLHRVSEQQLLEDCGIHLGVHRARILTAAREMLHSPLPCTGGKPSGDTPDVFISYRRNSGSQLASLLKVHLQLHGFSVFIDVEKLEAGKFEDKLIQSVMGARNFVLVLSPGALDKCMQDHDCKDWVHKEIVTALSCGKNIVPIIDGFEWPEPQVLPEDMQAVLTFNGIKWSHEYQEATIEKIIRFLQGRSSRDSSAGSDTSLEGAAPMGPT

[15] = measured here: epithelial PC-3E GFP cell survival
[16] = measured here: mesenchymal TEM4-18 mCherry cell survival
[17] = stronger effect = lower value, cell number ratio, induced over uninduced
[18] = measured here: relative caspase fold change +Dox/-Dox
[19] = measured here: total cells with miR-34 induction, stronger effect = lower value
[20] = measured here: total cells without miR-34 induction
[21] = MELAS cybrid survival, CellTiter-Glo 48 h, stronger effect = higher value
[22] = Rieske KO mouse fibroblast survival, CellTiter-Glo 72 h

CN1C(=O)CC(c2ccccc2)C1=O (stereo not drawn)
survival [1]: 19.1 (inactive) | parasite load remaining [2]: 94.6% (inactive) | viability [2]: 73.1% | nuclear beta-catenin stimulation ([3]; at 10 µM): 0.4% (inactive) | nuclear beta-catenin stimulation ([3]; stimulation, at 2 µM): 0.3% | insulin secretion stimulation [4]: -0.7% (inactive) | viability decrease [5]: 4.95% (inactive) | tube area decrease [6]: -2.7% (inactive) | GLP1 secretion stimulation [7]: -0.4% (inactive) | inhibition of viability [8]: -5.7% (inactive) | viability decrease (inhibition) [9]: 54.4% (active) | viability decrease (inhibition) [10]: 12.9% (inactive) | red/green cell ratio (normalised) [11]: 0.99 (inactive) | normalised cell number [11, 15]: 1.01 | normalised cell number [11, 16]: 1 | fold change [12, 17]: 0.941 (inactive) and 0.972 (inactive) | fold change [12, 18]: 1.17 and 0.864 | cell count [12, 19]: 9250 and 9510 | cell count [12, 20]: 9830 and 9780 | z-score [13, 21]: 0.397 (inactive) | z-score [13, 22]: 0.0941 | remaining NAD [14]: 10 nM (inactive)

CC(=O)N[C@@H](CCC(N)=O)C(=O)O
nuclear beta-catenin stimulation ([3]; at 10 µM): -2.5% (inactive) | nuclear beta-catenin stimulation ([3]; stimulation, at 2 µM): 0.1% | insulin secretion stimulation [4]: 2.8% (inactive) | viability decrease [5]: -2.5% (inactive) | tube area decrease [6]: 12.1% (inactive) | GLP1 secretion stimulation [7]: -3.6% (inactive) | inhibition of viability [8]: 0.7% (inactive) | viability decrease (inhibition) [9]: 9.6% (inactive) | viability decrease (inhibition) [10]: -3.7% (inactive) | red/green cell ratio (normalised) [11]: 0.96 (inactive) | normalised cell number [11, 15]: 0.97 | normalised cell number [11, 16]: 0.93 | fold change [12, 17]: 0.922 (inactive) | fold change [12, 18]: 0.675 | cell count [12, 19]: 8950 | cell count [12, 20]: 9710 | remaining NAD [14]: 10 nM (inactive)

Cc1cc2nc3ccc(=[N+](C)C)cc-3sc2cc1N
nuclear beta-catenin stimulation ([3]; at 10 µM): 21.6% (inactive) | nuclear beta-catenin stimulation ([3]; stimulation, at 2 µM): 1% | insulin secretion stimulation [4]: -0.6% (inactive) | viability decrease [5]: 90.5% (active) | tube area decrease [6]: 108% (active) | GLP1 secretion stimulation [7]: -3.7% (inactive) | inhibition of viability [8]: 82.7% (active) | viability decrease (inhibition) [9]: 85% (active) | viability decrease (inhibition) [10]: 38.4% (inactive) | red/green cell ratio (normalised) [11]: 1.59 (inactive) | normalised cell number [11, 15]: 0.17 | normalised cell number [11, 16]: 0.28 | fold change [12, 17]: 1.11 (inactive) | fold change [12, 18]: 1.04 | cell count [12, 19]: 2760 | cell count [12, 20]: 2500 | remaining NAD [14]: 10 nM (inactive)

CCCCC(CC)COc1ccc(-c2nc(-c3ccc(OC)cc3)nc(-c3ccc(OCC(CC)CCCC)cc3O)n2)c(O)c1 (stereo not drawn)
nuclear beta-catenin stimulation ([3]; at 10 µM): -1% (inactive) | nuclear beta-catenin stimulation ([3]; stimulation, at 2 µM): 2% | insulin secretion stimulation [4]: 0.7% (inactive) | viability decrease [5]: 4.7% (inactive) | tube area decrease [6]: 2.9% (inactive) | GLP1 secretion stimulation [7]: -2.3% (inactive) | inhibition of viability [8]: -5.3% (inactive) | viability decrease (inhibition) [9]: -1.3% (active) | viability decrease (inhibition) [10]: -8.3% (inactive) | red/green cell ratio (normalised) [11]: 0.89 (inactive) | normalised cell number [11, 15]: 1.25 | normalised cell number [11, 16]: 1.12 | fold change [12, 17]: 0.959 (inactive) | fold change [12, 18]: 0.849 | cell count [12, 19]: 9430 | cell count [12, 20]: 9840 | remaining NAD [14]: 10 nM (inactive)

O=S(=O)(O)CCCS(=O)(=O)O
nuclear beta-catenin stimulation ([3]; at 10 µM): -2.1% (inactive) | nuclear beta-catenin stimulation ([3]; stimulation, at 2 µM): -0.3% | insulin secretion stimulation [4]: 2.9% (inactive) | viability decrease [5]: -15.7% (inactive) | tube area decrease [6]: -1.1% (inactive) | GLP1 secretion stimulation [7]: -2.7% (inactive) | inhibition of viability [8]: -1.7% (inactive) | viability decrease (inhibition) [9]: -9.3% (inactive) | viability decrease (inhibition) [10]: -13.5% (inactive) | red/green cell ratio (normalised) [11]: 0.74 (inactive) | normalised cell number [11, 15]: 1.27 | normalised cell number [11, 16]: 0.94 | fold change [12, 17]: 0.939 (inactive) | fold change [12, 18]: 1.14 | cell count [12, 19]: 9300 | cell count [12, 20]: 9900 | remaining NAD [14]: 10 nM (inactive)

Cc1ncc(CSSCc2cnc(C)c(O)c2CO)c(CO)c1O
nuclear beta-catenin stimulation ([3]; at 10 µM): 0.2% (inactive) | nuclear beta-catenin stimulation ([3]; stimulation, at 2 µM): -2.2% | insulin secretion stimulation [4]: 1.7% (inactive) | viability decrease [5]: 4.2% (inactive) | tube area decrease [6]: -25.7% (inactive) | GLP1 secretion stimulation [7]: 6.7% (inactive) | inhibition of viability [8]: 14.3% (inactive) | viability decrease (inhibition) [9]: 6.1% (inactive) | viability decrease (inhibition) [10]: 15.6% (inactive) | red/green cell ratio (normalised) [11]: 0.89 (inactive) | normalised cell number [11, 15]: 1.03 | normalised cell number [11, 16]: 0.92 | fold change [12, 17]: 0.95 (inactive) | fold change [12, 18]: 0.868 | cell count [12, 19]: 8920 | cell count [12, 20]: 9390 | remaining NAD [14]: 10 nM (inactive)

CC(C)COC(=O)c1ccc(N)cc1
nuclear beta-catenin stimulation ([3]; at 10 µM): 0.2% (inactive) | nuclear beta-catenin stimulation ([3]; stimulation, at 2 µM): 0.4% | insulin secretion stimulation [4]: -1.9% (inactive) | viability decrease [5]: -5.95% (inactive) | tube area decrease [6]: 0.5% (inactive) | GLP1 secretion stimulation [7]: 0.9% (inactive) | inhibition of viability [8]: 6.2% (inactive) | viability decrease (inhibition) [9]: 61.3% (active) | viability decrease (inhibition) [10]: 12.5% (inactive) | red/green cell ratio (normalised) [11]: 1.09 (inactive) | normalised cell number [11, 15]: 0.86 | normalised cell number [11, 16]: 0.93 | fold change [12, 17]: 0.964 (inactive) | fold change [12, 18]: 0.986 | cell count [12, 19]: 8750 | cell count [12, 20]: 9080 | remaining NAD [14]: 10 nM (inactive)

CCN1C(=O)NC(c2ccccc2)C1=O (stereo not drawn)
survival [1]: 2.42 (inactive) | parasite load remaining [2]: 83.9% (inactive) | viability [2]: 100% | nuclear beta-catenin stimulation ([3]; at 10 µM): -2.4% (inactive) | nuclear beta-catenin stimulation ([3]; stimulation, at 2 µM): -0.9% | insulin secretion stimulation [4]: -1% (inactive) | viability decrease [5]: -5.5% (inactive) | tube area decrease [6]: -23% (inactive) | GLP1 secretion stimulation [7]: 7% (inactive) | inhibition of viability [8]: -1% (inactive) | viability decrease (inhibition) [9]: 2.2% (inactive) | viability decrease (inhibition) [10]: 8.6% (inactive) | red/green cell ratio (normalised) [11]: 0.92 (inactive) | normalised cell number [11, 15]: 1.08 | normalised cell number [11, 16]: 1 | fold change [12, 17]: 0.858 (inactive) | fold change [12, 18]: 1.11 | cell count [12, 19]: 8830 | cell count [12, 20]: 10300 | z-score [13, 21]: 0.723 (inactive) | z-score [13, 22]: 0.79 | remaining NAD [14]: 10 nM (inactive)

CC(=O)N(CC(O)CO)c1c(I)c(C(=O)NCCO)c(I)c(C(=O)NCC(O)CO)c1I (stereo not drawn)
nuclear beta-catenin stimulation ([3]; at 10 µM): 9.8% (inactive) | nuclear beta-catenin stimulation ([3]; stimulation, at 2 µM): 0.7% | insulin secretion stimulation [4]: 0.3% (inactive) | viability decrease [5]: -3.3% (inactive) | tube area decrease [6]: 1.4% (inactive) | GLP1 secretion stimulation [7]: 2.4% (inactive) | inhibition of viability [8]: -3.1% (inactive) | viability decrease (inhibition) [9]: -2.5% (active) | viability decrease (inhibition) [10]: 0.4% (inactive) | red/green cell ratio (normalised) [11]: 0.83 (inactive) | normalised cell number [11, 15]: 1.22 | normalised cell number [11, 16]: 1.02 | fold change [12, 17]: 0.937 (inactive) | fold change [12, 18]: 0.945 | cell count [12, 19]: 9070 | cell count [12, 20]: 9680 | remaining NAD [14]: 10 nM (inactive)
